B1: ENSMUSG00000061578.522|Ksr2 (ssRNA)
RNA: GGGAGUUCUACAGUCCGACGAUCGCUUCGAUAUCCGCAUGCUAGGAGCUCUUGCCUAACACACACCAAGCCCCAAGUUCCAUCCCCAGUCCCACACAAACCAGAUAUGAUGGUGUGUGCCUAUGUCCCCCACACACGAGAGAGCUGGAGGCAGGAGGAUCAGAAGUUCAGGGCCAUCCUUAAUCAUACAGUGAGCUUGAGAGCAACCUGGGCUACAUGUGACCCUAAUAACUUUUGUAAAUUCAGCACACUUGGCACCUCACACUCCAUGUCCAUAUACUGCAUGUGCCACACACACACACACCUCUUGCGGUCGCACUAGUGUGGAAUUCUCGGGUGUCAAGG
B2: ENSMUSG00000028439.215|Fam219a (ssRNA)
RNA: GGGAGUUCUACAGUCCGACGAUCGCUUCGAUAUCCGCAUGCUAACCUGGGUUCUGGUCCCAGCCUCGGCAUUCUCCCUGAGCUCCUAAGCAAUUCCCAGGCUUCUCUAGGGCUUCAGUUCUCACAACUGGAAAAUAAAGAGUAGCUGACAUCACCGACAGAGUCUUUUCAUACCAGAAGGAAUUUCUUCACAGGAGUUUCUGCAAAAGACUAUGACAUCUGUGUGUCUGUGGUCUCACGAGGUACCUGGAGGUGUAUGUGCACGGACAUGGGAAGUACGUGAAGAUUUAUUUCGGGAAAAGUGCUCUUGCGGUCGCACUAGUGUGGAAUUCUCGGGUGUCAAGG
B3: ENSMUSG00000022095.99|Fam160b2 (ssRNA)
RNA: GGGAGUUCUACAGUCCGACGAUCGCUUCGAUAUCCGCAUGCUAGCCCCCUCUUCCUGCUCUACCCUCCUGGAGGCUGUUGCAAAAUUCCCAACUGCCUCCUGGCAGAGGCCCAAAGUAUGCUCUGCGCCCAGGCGGGGGCAGCUGCUAACAAGAGCCCUGGCGCAGCUGCAGCCAGGGCAGGCGAGAGCCUUGGAGCUGGGUGCCAGGCUCCAGCUCCAGCUCCAGCUGGUUCCUCUCUGGCGCCUUCUGAACCCGUCUCAGCAAGUCCGAAACACCUGGGCAGAGAGGUCAUUGACCAGGGACUCUUGCGGUCGCACUAGUGUGGAAUUCUCGGGUGUCAAGG
B4: ENSMUSG00000031028.626|Tub (ssRNA)
RNA: GGGAGUUCUACAGUCCGACGAUCGCUUCGAUAUCCGCAUGCUAUUAGGGUAAAUGAAAGUUAGUCCUGGCUCUCAUCACCACCUUUCCUAGCUCAUCACUGUGCCUUCUUUCUUCCCUAAGAAAGACAAUGCACCCCUCUCUUCUGUUCUCCUGCCCCUUCGCCCCCACUGAGGUCCAGGUAGAGCAGAUGAGGCUGAAAUGUAGAGUGUUCUAUAGAGCAUCUCAGUAGCAUAGAAGGAGAAGCCCAGCUCCAACCUCCUGGACCCCAUACUGGUGACCAGCUUGGUGAGGACAGGCAAAAUCUCUUGCGGUCGCACUAGUGUGGAAUUCUCGGGUGUCAAGG

In all, about 9,900 sequences were measured (“r (bound/input frequency ratio)”: median about 0.7, highest 2% from about 6.5 on). Only a selection was taken, and the highest values are over-represented in it overall.

TDP-43, sequence (Q13148 whole entry): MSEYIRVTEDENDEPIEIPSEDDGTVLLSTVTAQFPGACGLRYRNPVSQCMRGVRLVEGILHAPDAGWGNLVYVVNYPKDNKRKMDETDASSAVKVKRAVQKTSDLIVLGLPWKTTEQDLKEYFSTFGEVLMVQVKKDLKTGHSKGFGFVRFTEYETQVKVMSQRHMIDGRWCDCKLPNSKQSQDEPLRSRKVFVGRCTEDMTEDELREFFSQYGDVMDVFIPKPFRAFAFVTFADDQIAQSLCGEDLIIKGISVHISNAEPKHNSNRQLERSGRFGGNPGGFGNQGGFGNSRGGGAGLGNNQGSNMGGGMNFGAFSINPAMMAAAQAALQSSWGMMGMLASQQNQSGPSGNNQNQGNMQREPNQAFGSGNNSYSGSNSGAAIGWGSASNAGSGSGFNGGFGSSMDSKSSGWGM

The assay addresses TDP-43 (Homo sapiens, UniProt Q13148 1-414). The assay can be described thus: RNA Bind-n-Seq with designed 260-mer pool; 25 mM Tris-HCl, 150 mM KCl, 3 mM MgCl2, BSA (printed 500 mg/mL), 20 units/mL SUPERase IN; pH not stated; 500 nM RNA pool, 1 h, 4 C; TDP-43 5, 50, 500 nM; high values mean tight binding. Conditions: protein: recombinant; tags: SBP (GST cleaved off with PreScission; pGEX-GST-SBP). The gist of the method:
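In 25 mM Tris-HCl, 150 mM KCl, 3 mM MgCl2, BSA and SUPERase IN, 500 nM of an in vitro-transcribed 260-nt 3′ UTR oligo pool was incubated for 1 h at 4 °C with SBP-tagged TDP-43 (5, 50 or 500 nM) captured on streptavidin beads. RNA remaining after washes was biotin-eluted, reverse transcribed, PCR-amplified and sequenced. Binding, R, is the bound-sample abundance of each oligo, normalized to mapped reads, divided by its abundance in input. Each duplicate used a separate, independent protein batch.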
On to B1, for which the binding signal is 2.82 R (bound/input frequency ratio).
The result for B2 reads 1.67 R (bound/input frequency ratio); that for B3, 0.917 R (bound/input frequency ratio).
With B4 the figure was 0.915 R (bound/input frequency ratio).

For the origin of these results see paper PMC12864922, “TDP-43 directly inhibits mRNA accumulation in neurites through modulation of mRNA stability”.
